The values below come from PubChem BioAssay (NCATS).

Test [1] is described as follows: qHTS Assay for Lipid Storage Modulators (AID 1519; calls by dose curve; as to activity change, negative = inhibition: % is scaled to controls: 0 for no effect and ±100 for the full control effect). To be noted: Drosophila S3 cells, BODIPY lipid droplet/cell ratio, laser cytometry, cells loaded with oleic acid. The procedure, abridged: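 Cells seeded at 5,000 per well were treated with compounds over a concentration series and loaded with oleic acid (400 uM, as added). Lipid droplet fluorescence (488 nm excitation, 500-530 nm channel) was read by laser-scanning cytometry and normalized to 20 uM Triacsin C.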
On the technique in general: In qHTS, concentration-response curves come from the screen itself.

Test [2] has as its target alpha-glucosidase (Oryza sativa, rice) (UniProt Q653V4). In words: Counterscreen for Glucocerebrosidase Inhibitors: qHTS Assay for Rice alpha-Glucosidase at pH 5.0 (AID 997).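 Also: 0% = full activity with enzyme and -100% = basal without enzyme.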 Particulars: rice alpha-glucosidase enzyme activity; series mostly up to 76.9 µM. The procedure, abridged:
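Rice alpha-glucosidase (4 nM final) with 400 uM 4-methylumbelliferyl-alpha-D-glucopyranoside in citrate buffer pH 5.0, 20 min at room temperature, stopped at pH 10; fluorescence 365/440 nm, compounds 0.7 nM–77 uM, AC50 from Hill fits.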
A general note: The purpose of a counterscreen is to sort out artefacts and off-target activity.

In test [3] the target is Alpha-galactosidase (Coffea arabica) (UniProt Q42656). The test can be described thus: Counterscreen for Glucocerebrosidase Inhibitors: qHTS Assay for Coffee Bean alpha-Galactosidase at pH 5.9 (AID 998).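 Also: plate controls were uninhibited enzyme for no effect and no-enzyme basal signal for full effect.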 Particulars: coffee bean alpha-galactosidase enzyme assay; series mostly up to 76.9 µM. Summed up:
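Green coffee bean enzyme (2 nM) with 4-methylumbelliferyl alpha-D-galactopyranoside (80 uM) in 50 mM citric acid, 0.005% Tween-20, pH 5.9, 20 min at room temperature; compounds 0.7 nM–77 uM. Stopped at pH 10, fluorescence Ex365/Em440; Hill-fit AC50.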

Test [4] in a line: qHTS for differential inhibitors of proliferation of Plasmodium falciparum line 7G8 (AID 1815).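 Also: parasite growth measured after three days of incubation; plate controls were vehicle wells for no effect and reference inhibitor wells for full effect.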 Particulars: Plasmodium falciparum 7G8 proliferation inhibition; series mostly up to 28.7 µM.
Test [5] is described as follows: qHTS for differential inhibitors of proliferation of Plasmodium falciparum line GB4 (AID 1816).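 Also: parasite growth measured after 72 h incubation; 0% = vehicle DMSO and -100% = reference inhibitor.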 To be noted: Potency: Plasmodium falciparum GB4 proliferation inhibition; series mostly up to 28.7 µM.
Test [6] in a line: qHTS for differential inhibitors of proliferation of Plasmodium falciparum line 3D7 (AID 1876).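 Also: parasite growth measured after three days of culture; 0% = vehicle wells and -100% = reference inhibitor wells.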 Particulars: P. falciparum 3D7 proliferation inhibition; series mostly up to 28.7 µM.
A short description of test [7]: qHTS for differential inhibitors of proliferation of Plasmodium falciparum line D10 (AID 1877).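 Also: parasites grown with compound for 72 h before DNA staining; plate controls were vehicle wells for no effect and reference inhibitor wells for full effect.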 Particulars: series mostly up to 28.7 µM.
The nature of test [8]: qHTS for differential inhibitors of proliferation of Plasmodium falciparum line Dd2 (AID 1882).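 Also: plate controls were DMSO vehicle for no effect and 0.29 µM artemisinin for full effect; nearly all actives have a fitted effect of over 65% in size.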 To be noted: Potency: Plasmodium falciparum Dd2 proliferation inhibition; series mostly up to 28.7 µM. The procedure, abridged: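 Dd2-infected erythrocytes (0.3% parasitemia, 2.5% hematocrit final) incubated with compound 72 h at 37 C, 5% CO2; lysed with saponin/Triton buffer containing SYBR Green I, incubated overnight in the dark, then read by fluorescence (485/535 nm). Normalized to 0.29 uM artemisinin and DMSO.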

Test [9] is described as follows: qHTS for differential inhibitors of proliferation of Plasmodium falciparum line W2 (AID 1883).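 Also: parasites grown with compound for 72 h before lysis and staining; 0% = vehicle wells and -100% = control inhibitor wells.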 To be noted: Potency: Plasmodium falciparum W2 proliferation inhibition; series mostly up to 28.7 µM.
Test [10] in a line: qHTS for differential inhibitors of proliferation of Plasmodium falciparum line HB3 (AID 1886).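 Also: parasites grown with compound for 72 h before SYBR Green readout; plate controls were vehicle for no effect and reference inhibitor for full effect.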 Particulars: Potency: Plasmodium falciparum HB3 proliferation inhibition; series mostly up to 28.7 µM.
In test [11] the target is Ferritin light chain (Equus caballus) (UniProt P02791). In words: qHTS Validation Assay for Identification of Novel General Anesthetics (AID 2323). Also: % is scaled to controls: 0 for no effect and ±100 for the full control effect. Particulars: horse apoferritin, anesthetic-site fluorescent probe displacement; series mostly up to 76.9 µM. The procedure, abridged: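 10 uM horse-spleen apoferritin + 1-AMA (50% saturated, PBS); cpd pin-transferred, 10 min RT. Ex 380/Em 535 nm endpoint. Activity normalized between free 1-AMA and 1-AMA/apoferritin; 4-parameter Hill fit of concentration-response.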
Chain of Ferritin light chain (Equus caballus) (P02791 2-175 limits assumed): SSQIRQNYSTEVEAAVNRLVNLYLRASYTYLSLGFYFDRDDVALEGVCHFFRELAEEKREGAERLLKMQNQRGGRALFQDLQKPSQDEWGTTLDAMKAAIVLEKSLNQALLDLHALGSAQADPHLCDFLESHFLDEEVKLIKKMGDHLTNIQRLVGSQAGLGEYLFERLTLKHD

The target in test [12] is ATP-dependent DNA helicase Q1 (Homo sapiens) (UniProt P46063). The test can be described thus: qHTS Validation Assay for Inhibitors of RecQ-Like Dna Helicase 1 (RECQ1) (AID 2353).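 Also: plate controls were DMSO vehicle for no effect and enzyme-free control for full effect.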 Particulars: recombinant RECQ1 helicase DNA unwinding assay; series mostly up to 25.6 µM. The procedure, abridged: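 50 nM RECQ1T1 preincubated 15 min with compound in Tris pH 8.0 buffer with MgCl2, DTT, Tween-20 and 2.5 ug/ml poly(dI-dC); started with 200 nM TAMRA/BHQ-2 forked duplex and 2 mM ATP. Unwinding read as fluorescence (525/598 nm), two reads 2 h apart.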
Chain of ATP-dependent DNA helicase Q1 (Homo sapiens) (P46063 whole entry, looked up): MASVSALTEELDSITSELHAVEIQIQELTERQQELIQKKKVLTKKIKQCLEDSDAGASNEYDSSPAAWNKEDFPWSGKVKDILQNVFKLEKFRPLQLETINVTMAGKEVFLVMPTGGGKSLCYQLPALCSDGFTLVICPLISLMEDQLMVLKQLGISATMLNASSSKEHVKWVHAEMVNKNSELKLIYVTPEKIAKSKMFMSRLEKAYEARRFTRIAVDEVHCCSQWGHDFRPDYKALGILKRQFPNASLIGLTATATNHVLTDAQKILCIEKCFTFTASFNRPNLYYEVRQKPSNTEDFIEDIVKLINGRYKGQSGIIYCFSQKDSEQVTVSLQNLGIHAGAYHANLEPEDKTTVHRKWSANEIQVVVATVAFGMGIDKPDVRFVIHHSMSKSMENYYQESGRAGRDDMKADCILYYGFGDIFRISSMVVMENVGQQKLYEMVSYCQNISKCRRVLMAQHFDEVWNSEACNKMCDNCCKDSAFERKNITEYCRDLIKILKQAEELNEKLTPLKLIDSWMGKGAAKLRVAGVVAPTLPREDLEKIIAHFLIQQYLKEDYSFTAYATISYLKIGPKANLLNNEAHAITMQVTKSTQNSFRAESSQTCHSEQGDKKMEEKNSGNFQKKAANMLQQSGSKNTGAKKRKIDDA

The target in test [13] is RecQ-like DNA helicase BLM (Homo sapiens) (UniProt P54132). The test can be described thus: qHTS Validation Assay for Inhibitors of Bloom's syndrome helicase (BLM) (AID 2364).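 Also: plate controls were DMSO vehicle for no effect and enzyme-free control for full effect.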 To be noted: BLM helicase DNA unwinding, fluorescence, in vitro; series mostly up to 57.1 µM. Summed up:
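50 nM BLM preincubated 15 min at room temperature with compound in pH 8.0 Tris buffer containing 2.5 ug/ml poly(dI-dC); started with 200 nM TAMRA/BHQ-2 forked duplex and 2 mM ATP (final). Unwinding read as TAMRA fluorescence increase, two reads 2 h apart.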

Test [14] can be described thus: High Content Imaging Cell-Based qHTS for Inhibitors of the mTORC1 Signaling Pathway in MEF (Tsc2-/-, p53-/-) Cells (AID 2666).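 Also: percent of cells scored positive for phospho-rpS6 Ser235/236 immunostaining by imaging.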 To be noted: at 38.3 µM (top of the series). The procedure, abridged:
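Phospho-rpS6 (Ser235/236) immunofluorescence, normalized and scored as % positive cells using rapamycin and DMSO controls, was read in empty-vector Tsc2-/-, p53-/- MEFs after 24 h compound exposure at 37 C; propidium iodide counted cells.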

Test [15] is described as follows: Validation screen for inhibitors of Lassa infection (AID 463096; calls by dose curve; also: % is scaled to controls: 0 for no effect and ±100 for the full control effect). To be noted: Lassa virus infection, cell-based; series mostly up to 46.1 µM.
Test [16] can be described thus: Validation screen for small molecules that induce DNA re-replication in MCF 10A normal breast cells (AID 463097). Also: 0% is about no effect; nearly all actives have a fitted effect of over 60% in size. Particulars: MCF 10A cells, DNA re-replication phenotype imaging; series mostly up to 46.1 µM. Summed up: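 250 MCF 10A cells/well; compound pin-transferred; 48 hr, 37 C, 5% CO2; Hoechst 40 min; imaged 405/500-530 nm. Hits = more high-intensity nuclei.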

The target of test [17] is Ubiquitin carboxyl-terminal hydrolase 2 (Homo sapiens) (UniProt O75604). In words: qHTS Validation Assay for Inhibitors of Ubiquitin-specific Protease USP2a Using CHOP2 as the Reporter (AID 463106).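 Also: plate controls were DMSO for no effect and full inhibition by NEM for full effect.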 Particulars: USP2a cleavage of CHOP2 reporter, enzymatic; series mostly up to 38.3 µM. The procedure, abridged:
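USP2 core (10 nM final) was preincubated with compound 30 min at RT in pH 8.0 Tris/CaCl2/beta-ME/CHAPS buffer. Ub-CHOP2 and reporter substrate (25 nM final each) were then added, with fluorescence (Ex 485/Em 531) read after 60 min. Data were normalized to NEM full inhibition and fitted to concentration-response curves.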

The mark [18] stands for this setting: measured here: cell count channel max response.
[19] abbreviates: measured here: lipid channel max response.

Records with an inconclusive call do not appear. Activity calls are given as the source filed them. Unless noted, calls follow the shape of the dose curve; as a rule, active = well fitted curve in the direction sought with a large enough effect; inconclusive = small, poorly fitted or top-dose-only effect, or another doubt; inactive = no such curve, though single readings can be large; an effect the other way counts as inactive or inconclusive.

Chain of Alpha-galactosidase (Coffea arabica) (Q42656 whole entry, looked up): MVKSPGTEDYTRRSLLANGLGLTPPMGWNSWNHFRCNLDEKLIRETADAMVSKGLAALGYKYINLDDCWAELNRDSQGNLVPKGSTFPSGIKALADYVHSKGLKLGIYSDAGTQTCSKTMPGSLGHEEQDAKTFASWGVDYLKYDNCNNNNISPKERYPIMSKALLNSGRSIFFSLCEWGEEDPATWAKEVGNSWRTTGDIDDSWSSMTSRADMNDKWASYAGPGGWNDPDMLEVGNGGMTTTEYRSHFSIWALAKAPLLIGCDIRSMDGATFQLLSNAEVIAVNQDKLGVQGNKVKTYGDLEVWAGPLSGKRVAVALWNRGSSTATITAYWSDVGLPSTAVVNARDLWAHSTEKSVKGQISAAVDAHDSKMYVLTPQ
Chain of Ubiquitin carboxyl-terminal hydrolase 2 (Homo sapiens) (O75604 whole entry, looked up): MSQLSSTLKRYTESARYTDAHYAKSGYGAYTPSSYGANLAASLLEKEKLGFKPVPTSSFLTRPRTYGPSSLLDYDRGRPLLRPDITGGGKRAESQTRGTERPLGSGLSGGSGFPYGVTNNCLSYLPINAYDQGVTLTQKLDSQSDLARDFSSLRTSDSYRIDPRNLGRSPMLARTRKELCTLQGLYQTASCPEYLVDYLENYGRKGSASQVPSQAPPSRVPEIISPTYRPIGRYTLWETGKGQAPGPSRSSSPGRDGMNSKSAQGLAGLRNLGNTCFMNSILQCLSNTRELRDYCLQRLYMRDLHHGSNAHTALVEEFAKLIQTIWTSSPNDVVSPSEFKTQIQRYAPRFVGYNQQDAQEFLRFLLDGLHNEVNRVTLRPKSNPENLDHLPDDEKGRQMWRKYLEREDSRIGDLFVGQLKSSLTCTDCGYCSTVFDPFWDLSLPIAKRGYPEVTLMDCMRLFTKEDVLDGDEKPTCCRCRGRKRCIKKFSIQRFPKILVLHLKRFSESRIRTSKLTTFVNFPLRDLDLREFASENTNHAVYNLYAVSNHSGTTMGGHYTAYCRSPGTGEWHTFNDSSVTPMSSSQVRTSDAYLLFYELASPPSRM
Chain of RecQ-like DNA helicase BLM (Homo sapiens) (P54132 whole entry, looked up): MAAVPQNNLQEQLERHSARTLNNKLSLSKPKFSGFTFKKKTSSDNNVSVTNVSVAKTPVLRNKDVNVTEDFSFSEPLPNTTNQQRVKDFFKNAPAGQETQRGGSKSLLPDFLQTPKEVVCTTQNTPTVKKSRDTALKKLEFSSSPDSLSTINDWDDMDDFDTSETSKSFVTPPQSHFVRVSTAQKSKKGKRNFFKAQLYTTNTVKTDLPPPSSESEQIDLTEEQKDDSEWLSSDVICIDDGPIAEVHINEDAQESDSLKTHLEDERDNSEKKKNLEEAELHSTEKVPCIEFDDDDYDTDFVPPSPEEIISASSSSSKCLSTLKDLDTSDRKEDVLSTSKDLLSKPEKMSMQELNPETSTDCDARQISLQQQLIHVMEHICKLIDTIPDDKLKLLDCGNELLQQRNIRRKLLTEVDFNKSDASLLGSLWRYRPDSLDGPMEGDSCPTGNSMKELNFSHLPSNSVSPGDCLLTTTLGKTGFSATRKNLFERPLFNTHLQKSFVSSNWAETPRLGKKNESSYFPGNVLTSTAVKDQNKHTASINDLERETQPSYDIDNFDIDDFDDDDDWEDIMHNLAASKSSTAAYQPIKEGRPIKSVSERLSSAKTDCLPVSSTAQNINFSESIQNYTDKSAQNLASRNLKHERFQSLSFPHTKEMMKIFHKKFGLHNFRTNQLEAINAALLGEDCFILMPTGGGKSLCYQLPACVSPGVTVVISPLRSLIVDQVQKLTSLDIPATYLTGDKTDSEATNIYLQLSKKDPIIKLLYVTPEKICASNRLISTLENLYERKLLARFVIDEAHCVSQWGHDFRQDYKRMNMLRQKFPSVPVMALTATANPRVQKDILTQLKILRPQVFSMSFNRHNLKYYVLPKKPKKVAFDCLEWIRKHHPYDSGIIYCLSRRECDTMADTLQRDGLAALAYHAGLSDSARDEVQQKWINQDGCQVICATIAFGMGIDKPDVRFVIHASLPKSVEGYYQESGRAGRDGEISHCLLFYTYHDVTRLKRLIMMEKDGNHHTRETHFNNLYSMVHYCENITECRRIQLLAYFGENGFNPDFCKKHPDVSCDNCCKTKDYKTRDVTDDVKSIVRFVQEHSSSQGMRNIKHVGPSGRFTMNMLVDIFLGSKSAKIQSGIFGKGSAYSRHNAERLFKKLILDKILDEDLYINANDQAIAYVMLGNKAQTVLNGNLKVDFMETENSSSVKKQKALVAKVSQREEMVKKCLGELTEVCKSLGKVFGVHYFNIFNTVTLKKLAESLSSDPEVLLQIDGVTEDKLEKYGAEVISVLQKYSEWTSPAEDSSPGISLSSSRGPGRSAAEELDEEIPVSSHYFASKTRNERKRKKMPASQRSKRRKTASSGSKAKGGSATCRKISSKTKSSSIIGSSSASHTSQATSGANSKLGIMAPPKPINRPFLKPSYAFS

Turning to `NC(=O)CS(=O)C(c1ccccc1)c1ccccc1` (stereo unspecified), the activity change, negative = inhibition in [1] (at 57.5 µM (top of the series)) is 4.67% (inactive). Further, the max response in test [1] (setting [18]) is 3.09%; in test [1] (setting [19]), 10.7%.
`c1ccc2c(c1)sc1ccccc12`: the activity change, negative = inhibition in test [1] (at 57.5 µM (top of the series)) was 7.62% (inactive). The max response is -5.03% in test [1] (setting [18]) and 4.45% in test [1] (setting [19]).
Take `O=P1(N(CCCl)CCCl)NCCCO1` (stereo unspecified): the compound was called inactive in test [2], in test [3], in test [11], in test [13], in [14] and in test [15]. In addition, the result in test [16] and in test [17] was inactive. In addition, the activity change, negative = inhibition in test [1] (at 57.5 µM (top of the series)) was 0.148% (inactive). In addition, the figures for the max response in test [1] (setting [18]) and in [1] (setting [19]) were -27.9% and -28.7%, respectively. Moreover, the Potency entry in test [4], in test [5], in [6], in test [7], in test [8] and in test [9] was “inactive” each time. Also, the Potency entry in test [10] and in [12] was “inactive” each time.
Turning to `O=c1oc2ccccc2c(O)c1Cc1c(O)c2ccccc2oc1=O`, the activity change, negative = inhibition in [1] (at 25.7 µM (top of the series)) is 0.983% (inactive). The results for the max response in [1] (setting [18]) and in [1] (setting [19]) were -11.3% and -10.4%, respectively.
`Clc1cccc(SC2CCNCC2)n1`: the activity change, negative = inhibition in [1] (at 57.5 µM (top of the series)) was -5.67% (inactive). Further, the max response in test [1] (setting [18]) is -24.9%; in test [1] (setting [19]) it was -29.2%.
As for `Cc1ccc(C(=O)c2ccc(CC(=O)O)n2C)cc1`, the activity change, negative = inhibition in [1] (at 25.7 µM (top of the series)) is -1.39% (inactive). For the same compound, the values for the max response in test [1] (setting [18]) and in [1] (setting [19]) were -5.63% and -8.93%, respectively.
On to `COc1ccc2c(c1OC)C(=O)O[C@H]2[C@@H]1c2cc3c(cc2CCN1C)OCO3`, for which the outcome in [14] and in [17] was inactive.
As to `COc1cc(NS(C)(=O)=O)ccc1Nc1c2ccccc2nc2ccccc12`, in [3], the outcome was inactive.
Regarding `CC(C)NNC(=O)c1ccncc1`, the compound was classed as inactive in test [3] and in test [15].
Consider `COc1ccc2cc([C@H](C)C(=O)O)ccc2c1`, for which the compound was classed as inactive in test [3] and in test [15].
Turning to `Cc1ccc(Cl)c(Nc2ccccc2C(=O)O)c1Cl`, the compound was classed as inactive in test [3] and in test [15].
In the case of `CC(=O)O[C@H]1C(=O)[C@@]2(C)[C@H]([C@H](OC(=O)c3ccccc3)[C@]3(O)C[C@H](OC(=O)[C@H](O)[C@@H](NC(=O)c4ccccc4)c4ccccc4)C(C)=C1C3(C)C)[C@]1(OC(C)=O)CO[C@@H]1C[C@@H]2O`, the outcome in [3] was inactive.
Regarding `CNCCC=C1c2ccccc2CCc2ccccc21`, the call in test [3] was inactive.
In the case of `O=c1[nH]cnc2[nH]ncc12`, the outcome in [3] and in test [15] was inactive.
Regarding `CCn1nc(C(=O)O)c(=O)c2cc3c(cc21)OCO3`, the compound was classed as inactive in test [3] and in test [15].
On to `CN1CCC[C@@H]1c1cccnc1`, for which the call in [3] was inactive.
`CNCCCC12CCC(c3ccccc31)c1ccccc12`: in test [3], the call was inactive.
`NC(N)=Nc1nc(CSCC/C(N)=N/S(N)(=O)=O)cs1`: the result in test [3] and in test [15] was inactive.
Take `CCCCCCCCCCCCCCCC(=O)NCCO`: the compound was classed as inactive in test [3] and in test [15].
With `CCN1CCC[C@H]1CNC(=O)c1cc(S(N)(=O)=O)ccc1OC`, the call in test [3] and in [15] was inactive.
Consider `C[N+](C)(C)CCCCCC[N+](C)(C)C`, for which the outcome in test [3] and in test [15] was inactive.
Turning to `CN1CCN(CCC=C2c3ccccc3Sc3ccc(S(=O)(=O)N(C)C)cc32)CC1`, the call in [3] was inactive.
Consider `Nc1nc2ccc(OC(F)(F)F)cc2s1`, for which the call in test [3] was inactive.
In the case of `Nc1ccc(S(=O)(=O)Nc2ccnn2-c2ccccc2)cc1`, the result in test [3] and in test [15] was inactive.
`Clc1cccc(Cl)c1NC1=NCCN1`: the result in [3] and in test [15] was inactive.
As to `C1COC(NC(C2CC2)C2CC2)=N1`, the call in test [3] and in test [15] was inactive.
On to `CN1C(C)(C)CCCC1(C)C`, for which the call in [3] was inactive.
Take `C[N+](C)(C)CCOC(N)=O`: the outcome in test [3] and in [15] was inactive.
As for `CNC[C@H](O)c1cccc(O)c1`, the outcome in [3] and in test [15] was inactive.
In the case of `CN1[C@@H]2CC[C@H]1CC(OC(c1ccccc1)c1ccccc1)C2` (stereo partly specified), the compound was called inactive in test [3].
On to `NC(=O)N1c2ccccc2C=Cc2ccccc21`, for which the compound was called inactive in [3] and in [15].
For `CC(C)Cc1ccc(C(C)C(=O)O)cc1` (stereo unspecified), in test [3], the result was inactive.
Turning to `CC(=O)c1ccc(S(=O)(=O)NC(=O)NC2CCCCC2)cc1`, the compound was classed as inactive in [3] and in [15].
For the compound `O=c1[nH]c(=O)n([C@H]2C[C@H](O)[C@@H](CO)O2)cc1Br`, the result in test [3] and in test [15] was inactive.
Take `O=C1NCC2(CCN(CCc3ccccc3)CC2)O1`: the outcome in test [3] and in [15] was inactive.
With `NC1CCN(c2cccc(Cl)n2)CC1`, the call in test [3] and in [15] was inactive.
As to `C[C@H](CS)C(=O)N1CCC[C@H]1C(=O)O`, the call in test [3] was inactive.
Take `CCO/C([O-])=N/c1c[n+](N2CCOCC2)no1`: the result in test [3] and in test [15] was inactive.
As to `CC(C)(C)NC[C@H](O)COc1nsnc1N1CCOCC1`, in [3], the outcome was inactive.
As to `CC(=O)Oc1cc(C(C)C)c(OCCN(C)C)cc1C`, the outcome in [3] and in test [15] was inactive.
Consider `CCOC(=O)c1cnc2c(cnn2CC)c1NN=C(C)C`, for which the outcome in test [3] was inactive.
